According to PubChem BioAssay AID686979 (National Center for Advancing Translational Sciences (NCATS), 2013):
Hit rate of the full screen: of about 420,000 compounds, about 50,000 (12%) were called active. Where a call stands in place of a potency, no number is given. About 26% were inconclusive and are not listed. Calls come from the whole dose curve; as a rule, active = well fitted inhibition curve with a large enough effect; inconclusive = small, poorly fitted or top-dose-only effect; inactive = flat fitted curve, though single readings scatter. The full list was thinned out, with actives kept by preference.
Potency is the fitted concentration of half-maximal effect.

Assay: qHTS for Inhibitors of human tyrosyl-DNA phosphodiesterase 1 (TDP1): qHTS in cells in presence of CPT; note: nearly all actives have a fitted effect of over 55% in size
Details: chicken DT40 Tdp1-/-;hTDP1 cells + 20 nM CPT, ATP luminescence, 48 h; series mostly up to 46.2 µM
Method in brief: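 Chicken DT40 Tdp1-/- cells complemented with human TDP1, 400 cells/well, exposed to compounds plus 20 nM camptothecin for at least 48 h at 37 C; viability read as ATP content by CellTiter-Glo luminescence.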
With `COC(=O)c1ccc2c(c1)S(=O)(=O)NC2C` (centres undefined) the Potency was “inactive”.
In the case of `CCc1cc(=O)oc2c(C)c(OCC(=O)NCCN3CCOCC3)ccc12`, the Potency is reported as 23.1 µM (active).
With `O=C(Nc1nnc(-c2ccccc2F)s1)c1ccccc1F` the Potency was “inactive”.
With `Cn1c(CNC(=O)c2ccccc2F)nnc1SCc1ccc(F)cc1` the Potency was “inactive”.
With `c1ccc(-c2cnc(CN3CCN(c4ccccc4)CC3)o2)cc1` the Potency was “inactive”.
In the case of `Cn1nnnc1SCC(=O)Nc1cccc(S(=O)(=O)N2CCCCC2)c1`, the Potency is reported as “inactive”.
In the case of `CCOc1ccc(C(=O)NC(=S)Nc2ccc(N3CCOCC3)c(Cl)c2)cc1[N+](=O)[O-]`, the Potency is reported as 0.146 µM (active).
In the case of `CCN1CCN(C(=O)CSc2ccc(C)cc2)CC1`, the Potency is reported as “inactive”.
For `COc1ccc(OC)c(-n2c(=S)[nH]c3cc(C(=O)N4CCCCC4)ccc3c2=O)c1`, the Potency was “inactive”.
For `Cc1cccc(NC(=O)COC(=O)CCc2ccccc2)c1C`, the Potency was “inactive”.
In the case of `Cc1ccc(NC(=O)COC(=O)C2C3CC4OC(=O)C2C4C3)cc1Cl` (centres undefined), the Potency is reported as “inactive”.
With `Nc1c(C(=O)OCC(=O)Nc2ccc(OC(F)F)cc2)[nH]c(=O)[nH]c1=O` the Potency was “inactive”.
In the case of `CCc1ccccc1NC(=O)CN(C)C(=O)c1cc(C2CC2)nn1-c1ccccc1`, the Potency is reported as “inactive”.
With `CC1CCCN(S(=O)(=O)c2ccc(-c3ccc(=O)[nH]n3)o2)C1` (centres undefined) the Potency was “inactive”.
With `CCN(CC(=O)Nc1cc(Cl)ccc1C)C(=O)CSCc1ccc(C)cc1` the Potency was 1.3 µM (active).
With `COc1ccc(C(=O)C2CCCN(Cc3cccn3-c3ccccn3)C2)c(C)c1` (centres undefined) the Potency was 20.6 µM (active).
For `CCCCC12CN3CC(C)(CN(C1)C3c1ccc(O)c(OC)c1)C2=O` (centres undefined), the Potency was “inactive”.
In the case of `Cc1ccc2cc(C)c(N3CCN(c4ccc(F)cc4)CC3)nc2c1`, the Potency is reported as “inactive”.
For `CCc1ccc(-c2nc(SCC(=O)NC3CCCC3)n[nH]2)cc1`, the Potency was 25.9 µM (active).
For `OC(CNCc1ccc2c(c1)OCO2)COc1ccccc1` (centres undefined), the Potency was “inactive”.
For `COc1cccc(CNC(=O)C2CC(=O)N(C3CCCCCCC3)C2)c1` (centres undefined), the Potency was “inactive”.
With `CCOc1ccccc1NC(=O)CCc1ccc(C)o1` the Potency was “inactive”.
In the case of `CCN1CCCC1CNC(=O)c1ccc2c(c1)NC(=O)/C(=C\c1ccccc1F)S2` (centres undefined), the Potency is reported as 18.4 µM (active).
With `CCOC(=O)c1c(NC(=O)c2cc(CC)on2)sc(C(C)=O)c1C` the Potency was “inactive”.
For `COc1ccc(N2CCN(C(=O)c3cn(C)c4ccc(S(=O)(=O)N5CCOCC5)cc4c3=O)CC2)cc1`, the Potency was “inactive”.
In the case of `O=c1c(-c2cccc(Cl)c2)c[nH]n1-c1ccccc1`, the Potency is reported as “inactive”.
With `Cc1ccc(-c2noc(CSc3nnc(-c4ccncc4)n3-c3ccc(F)cc3)n2)cc1` the Potency was 11.6 µM (active).
In the case of `Cc1onc(-c2ccccc2)c1C(=O)N=C(N)c1ccc(Cl)cc1`, the Potency is reported as “inactive”.
With `Oc1ccc(/C=N/N(Cc2ccccc2)c2ccccc2)cc1` the Potency was “inactive”.
In the case of `COc1ccc(Cl)cc1NC(=O)CCN1CCOCC1`, the Potency is reported as “inactive”.
In the case of `COc1ccc(-c2c(C(C)=O)c(C)nc3sc4c(=O)n(-c5ccc(C)cc5)nnc4c23)cc1`, the Potency is reported as “inactive”.
In the case of `O=C(N[C@H]1C/C=C\C(c2ccc(F)cc2)N(Cc2ccccc2)C(=O)C1)OCC1c2ccccc2-c2ccccc21` (some centres undefined), the Potency is reported as 18.4 µM (active).
In the case of `O=C(Nc1cc(-c2nn(CC(=O)N3CCCCC3)c(=O)c3ccccc23)ccc1N1CCOCC1)c1ccc(Cl)cc1`, the Potency is reported as “inactive”.
In the case of `Cc1nnsc1C(=O)Nc1cccc(Cl)c1C`, the Potency is reported as “inactive”.
With `COCCn1c(=O)[nH]c2cc(C(=O)NCc3cccnc3)ccc2c1=O` the Potency was “inactive”.
In the case of `CCCCN1C(=O)/C(=C(/C#N)C(N)=O)c2ccccc21`, the Potency is reported as “inactive”.
In the case of `COc1ccccc1C(=O)NC(=O)COC(=O)C1CC1`, the Potency is reported as “inactive”.
With `Cc1cccn2c(=O)c3cc(C#N)c(=NC(=O)c4cccnc4)n(CC4CCCO4)c3nc12` (centres undefined) the Potency was “inactive”.
With `c1cncc(-c2nnc3n2C2(CCCCC2)Cc2ccccc2-3)c1` the Potency was “inactive”.
With `C=CC1=C(C(=O)O)N2C(=O)[C@@H](NC(=O)/C(=N\OCC(=O)O)c3csc(N)n3)[C@H]2SC1` the Potency was “inactive”.
With `O=C(NNC(=S)NC1CCCCC1)c1ccccc1Cl` the Potency was “inactive”.
With `CCc1noc(C)c1C(=O)NNC(=O)c1ccc(F)cc1` the Potency was “inactive”.
With `C=CCOC(=O)C1=C[C@H](c2ccc(Br)cc2)C[C@H](OCCCCO)O1` the Potency was “inactive”.
For `COc1ccc(N2CCC(N3CCN(C)C(CCO)C3)CC2)cc1` (centres undefined), the Potency was “inactive”.
For `COC1C(CO)OC(n2cnc3c(=S)nc(N)[nH]c32)C1O` (centres undefined), the Potency was 16.4 µM (active).
With `Cn1c(=O)[nH]c(=O)c2c1[nH]c(=S)n2Cc1ccccc1` the Potency was “inactive”.
In the case of `Cn1cnc([N+](=O)[O-])c1Nc1ccccc1O`, the Potency is reported as “inactive”.
In the case of `O=C(NNC(=O)C1CCC1)c1ccccc1`, the Potency is reported as “inactive”.
In the case of `NC(=O)C1CC(=O)N(c2ccc(OCC(=O)NCc3ccccc3)cc2)C1` (centres undefined), the Potency is reported as “inactive”.
